Laboratory results reported in the OligoGym collection.

Target: LIMK2
Assay: pooled miR-30 sensor sort-seq; sequence = guide strand
Conditions: shRNA
Note: reference of the scale not given here.

**Q.** Which sensor-assay potency score (higher = more potent) does the source give for ATGAACTTGAGCACATTGGGGT here?
**A.** -0.105

**Q.** TTTCTTTCGTCCACACACTTGA was tested. Which sensor-assay potency score (higher = more potent) did it give?
**A.** 0.0479

**Q.** For TTGTCCAACTTGATGAGGCAGT, which sensor-assay potency score (higher = more potent) is on record?
**A.** -0.14

**Q.** How did the sensor-assay potency score (higher = more potent) turn out when TACAGCACACCAATGAACTTGA was run?
**A.** -0.145

**Q.** For TCGAGTAACAGATTCCTCCTGG, which sensor-assay potency score (higher = more potent) is on record?
**A.** 1.05

**Q.** TTCTGAGATCTCCTCTTCCTGG was tested. Which sensor-assay potency score (higher = more potent) did it give?
**A.** -0.852

Target: LIN54
Assay: as above
Conditions: shRNA

**Q.** With TTTTAAGACATCCTGATCGTTT as the sequence, how does the sensor-assay potency score (higher = more potent) read?
**A.** -0.141

**Q.** How did the sensor-assay potency score (higher = more potent) turn out when TAGTCTTTTAAAATCATTGAAT was run?
**A.** -0.779

**Q.** For TTTACAAGCAAAACATTCGTAA, which sensor-assay potency score (higher = more potent) is on record?
**A.** -0.274

**Q.** TTTCTTTAAAAGATAGTCCTTT was tested. Which sensor-assay potency score (higher = more potent) did it give?
**A.** 0.288

**Q.** How did the sensor-assay potency score (higher = more potent) turn out when TACAATTTCAAACACAGTGATT was run?
**A.** -0.963

**Q.** With TACAACTATAGAGTCCTTGTAG as the sequence, how does the sensor-assay potency score (higher = more potent) read?
**A.** 0.323

**Q.** TTAGTAAGTACTACACAGGAAG was tested. Which sensor-assay potency score (higher = more potent) did it give?
**A.** -0.992

**Q.** For TTGTCTGTCCTGTAACTGCTTT, which sensor-assay potency score (higher = more potent) is on record?
**A.** -0.449

**Q.** With TAAACATACTAGATTGAGGTGC as the sequence, how does the sensor-assay potency score (higher = more potent) read?
**A.** -0.0512

**Q.** With TTATGTAACATTCTGTCTGCAG as the sequence, how does the sensor-assay potency score (higher = more potent) read?
**A.** 0.565
